# Screens: PubChem BioAssay, NMMLSC
# Myeloid diff MLP – induction of myeloid progenitor differentiation, primary screen, cell-based, flow cytometry, MLPCN library. ER-HoxA9 myeloid progenitors, lysozyme-GFP differentiation. calls only at 10 µM. actives 1% (n = 360,000);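 active = normalized GFP-positive differentiation at or above the plate's own cutoff, the solvent-only control mean plus 3 SD; inconclusive = no clear call, values can overlap the other calls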;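 note: cells exposed to compound for four days before flow analysis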
# Granule exo inh – LAMP-1 surface exposure blockers, TALL-104 cells – cell-based, flow cytometry, MLPCN library, primary screen; TALL-104 LAMP-1 surface exposure; cells stimulated with thapsigargin and PMA; inhibition, % at 10 µM; actives 0.66% (n = 360,000);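 active = inhibition above about 55%, limit read from the data; inconclusive = no clear call, values can overlap the other calls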
# ABCB6 inh 2 – ABCB6 transporter inhibitors, primary screen, K562-ABCB6 cells, flow cytometry, MLPCN library; AID 602162, 2011; actives 0.19% (n = 360,000); fluorescence ratio to DMSO, % at 10 µM; K562-ABCB6 porphyrin accumulation, 1 h; stronger effect = lower value;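 active = fluorescence ratio to DMSO below 75%, the collection mean minus 3 SD; inconclusive = too few cells collected in the well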;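 note: signal is porphyrin accumulated inside mitochondria; 100% equals median channel fluorescence of DMSO control wells; lower ratio means ABCB6 inhibition with less porphyrin fluorescence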
# Target sequence (Q9NP58 whole entry, looked up): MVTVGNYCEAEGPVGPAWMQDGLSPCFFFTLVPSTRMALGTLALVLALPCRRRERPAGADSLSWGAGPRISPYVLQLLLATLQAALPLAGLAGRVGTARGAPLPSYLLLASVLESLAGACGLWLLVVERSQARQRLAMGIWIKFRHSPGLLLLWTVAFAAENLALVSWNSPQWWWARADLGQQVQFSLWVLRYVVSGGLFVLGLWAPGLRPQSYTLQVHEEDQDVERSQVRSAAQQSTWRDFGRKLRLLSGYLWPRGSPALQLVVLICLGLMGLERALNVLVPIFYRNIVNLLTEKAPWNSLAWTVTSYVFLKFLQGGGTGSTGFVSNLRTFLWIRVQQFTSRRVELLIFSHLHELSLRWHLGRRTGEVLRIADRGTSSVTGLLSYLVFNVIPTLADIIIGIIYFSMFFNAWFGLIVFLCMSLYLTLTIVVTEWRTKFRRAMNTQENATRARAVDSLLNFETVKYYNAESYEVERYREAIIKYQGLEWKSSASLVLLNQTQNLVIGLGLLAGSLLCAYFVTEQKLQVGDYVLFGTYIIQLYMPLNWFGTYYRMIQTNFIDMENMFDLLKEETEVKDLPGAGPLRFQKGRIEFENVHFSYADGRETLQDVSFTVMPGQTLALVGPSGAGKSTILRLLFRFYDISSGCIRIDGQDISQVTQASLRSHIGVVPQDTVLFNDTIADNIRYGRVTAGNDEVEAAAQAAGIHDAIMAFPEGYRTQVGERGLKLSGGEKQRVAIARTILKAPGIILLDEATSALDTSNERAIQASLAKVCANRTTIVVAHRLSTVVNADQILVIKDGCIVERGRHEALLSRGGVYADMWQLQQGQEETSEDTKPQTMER
# Granule exo CP1 – inhibitors of lytic granule exocytosis, confirmation, TALL-104 cells, flow cytometry, Cherry Pick01 | LAMP-1 externalization; stimulated with PMA plus thapsigargin | inhibition, % at 10 µM | shares compounds with Granule exo inh | actives 11% (n = 1,500); in the data active = inhibition above about 60%;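 note: 0% = stimulated vehicle wells and 100% = unstimulated wells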
# An asterisk follows results filed as active; i = inactive; ? = inconclusive; · = no result given; + = active, no number; ! = not active in a repeat. A selection: hits, their analogues and other compounds. The true share with any hit is near 1.8%.
SMILES,Myeloid diff MLP,Granule exo inh,ABCB6 inh 2,Granule exo CP1
CCC1NC(=O)c2cccnc2-n2c1nc1ccc(OC)cc1c2=O (stereo unspecified),i,-1,98,·
Cc1ccc(NC(=O)COC(=O)C2CC(=O)N(Cc3ccccc3)C2)cc1S(=O)(=O)N(C)C (stereo unspecified),i,0,93,·
COc1ccc(Oc2nc(SC)nc3ccsc23)cc1,i,1,101,·
COc1cc2c3c(c1)C(C)CC(C)(C)N3C(=O)C2=O (stereo unspecified),i,6,105,·
CCCCn1nnnc1C(c1cc2ccccc2o1)N1CCN(C(=O)OCC)CC1 (stereo unspecified),i,3,96,·
CN(C)CCC(=O)c1ccc2c(c1)OCO2,i,102*,104,103*
CC1(OC(=O)CCc2ccccc2)C(=O)C=C2C=C(c3ccc(C#N)cc3)N(C(CO)CO)C=C2C1=O (stereo unspecified),i,71*,96,-5
CCC(C)n1nnc2c(=O)oc3ccccc3c21 (stereo unspecified),i,-6,102,·
N#Cc1ccc(Oc2ccc(S(=O)(=O)N3CCOCC3)cn2)cc1,i,-5,98,·
Clc1ccc(C2Nc3cccc4cccc(c34)N2)c(Cl)c1,i,74*,97,7
CCOc1ccc(C(=O)NCC(c2cccs2)N2CCOCC2)cc1 (stereo unspecified),i,6,94,·
CC(C)NS(=O)(=O)c1ccc(NC(=O)C(C)OC(=O)C2CCC2)cc1 (stereo unspecified),i,2,103,·
Fc1ccc(-n2cc(-c3ccccc3)[n+]3c2SCC3)cc1,i,-6,101,·
CCOc1ccc(C(=O)Nc2ccc3nc(N4CCN(CC)CC4)cc(C)c3c2)cc1,i,63*,92,-6
COCc1cc(C)nc(N/N=C/c2ccc(Cl)c(Cl)c2)c1C#N,i,-3,99,·
CC1CC(C)CN(S(=O)(=O)c2ccc3c(c2)CC(=O)N3)C1 (stereo unspecified),i,20,99,·
COc1ccc(N2CCN(c3ncnc4scc(-c5ccccc5)c34)CC2)cc1,i,-9,96,·
CC(C)n1c(=O)c2ccccc2n1Cc1cn(Cc2ccccc2)nn1,i,1,95,·
CN1CCN(S(=O)(=O)c2cccc(C(=O)NCCC3=CCCCC3)c2)CC1,i,5,101,·
Cc1ccc(C(=O)c2c(C)oc3c2C(=O)C(=O)c2ccccc2-3)cc1,?,103*,102,42
O=C(Nc1cnn(Cc2ccccc2)c1)c1cc2nc(-c3ccco3)cc(C(F)(F)F)n2n1,i,96*,99,-5
COC(=O)c1c(NC(=O)CSc2nnc(CNc3ccc(Cl)cc3)o2)sc(C)c1C,i,92*,101,-3
Cc1ccc2nc(-c3ccc(NC(=S)NC4CC(C)(C)NC(C)(C)C4)cc3)sc2c1,·,88*,97,98*
COc1ccc(-c2ccc(C(=O)NCc3ccco3)c3occc23)c(C)c1,i,25,98,·
CC1(C)COC(c2cc3c(cc2Br)OCO3)OC1,i,6,104,·
SMILES,Myeloid diff MLP,Granule exo inh,ABCB6 inh 2,Granule exo CP1
CCCCNc1c(-c2ccc(OC)c(SC3CCCCC3)c2)nc2ccc(C)cn12,?,86*!,122,77*
COc1cc(C(C)=O)ccc1OCC(=O)NCC(c1ccc(F)cc1)N1CCOCC1 (stereo unspecified),i,62*,103,-5
COc1ccc(NC(=O)COC(=O)CCNC(=O)c2ccco2)cc1Cl,i,-1,98,·
COc1cccc(C(=O)NCC(=O)N/N=C/c2cccnc2)c1,i,-20,89,·
CCCS(=O)(=O)NC(=O)C1(C)CCN(C(=O)c2cc(C)nn2C(C)(C)C)C1 (stereo unspecified),i,-8,81,·
CC1(C(=O)NCc2ccc(F)c(F)c2)Cc2c(-c3cccc(C(N)=O)c3)ccnc2O1 (stereo unspecified),i,8,99,·
COc1cc(NC(=O)c2cc(OC)c(OC)c(OC)c2)c2ncccc2c1,i,94*,101,25
CC(C)(C)N1CC(C(=O)Nc2ccc(C(N)=O)cc2)CC1=O (stereo unspecified),i,1,103,·
O=C(CN1CCN(c2ccc([N+](=O)[O-])cc2)CC1)c1ccccc1,i,18,100,·
